# Data taken from PMC10163288.
# A selection follows. No count for the full screen is at hand. A number with no mark means an inactive call.
# B1: il10ra_site1_sap_22_mot_HHH_b2_03220_af2_000000223_0001_23_40_H_._HHH_b1_01542_0001_0000500044_0000001_0_0001_af2pred_0001 (protein)
# chain: SSSSSEEEVEELERRIEELLEEGNRHEAAALILRLFALAHELRDPEVEEEARRLAQLAANSSSSS
# B2: il10ra_site1_normal_mot_HHH_b2_06857_af2_000000179_0001_42_54_H_._HHH_b1_05676_af2_0001_0000100011_0000001_0 (protein)
# chain: SSSSDETEEVVELLRRAAELHSDGDHEEARRLLEEAQELAEELGNELLRYQIEFAERSLDSSSSS
# B3: il10ra_site1_sap_25_mot_HHH_b1_01879_000000050_0001_1_18_H_._HHH_b1_08444_0001_0000100004_0000001_0_0001 (protein)
# chain: SSSSSTQELYELSRKAMELLRNGNPEEAEKLLEEALELAEEEGNWAAIVALRYILRAIRRSSSSS
# B4: il10ra_site1_sap_17_mot_HEEHE_1605_000000211_0001_40_56_H_._9e622f7d73aa0ff91040b48e8c7f7504_0001_1_af2_0001_0000600013_0000002_0_0001 (protein)
# chain: SSSSSDANHEALELVLEAMHAMLRGDREEAERLLEEALELAREGNNERLAKQIEILLENASSSSS
# B5: il10ra_site1_normal_mot_HHH_b1_04065_000000255_0001_41_56_H_._HHH_b1_07236_0001_0000100003_0000001_1 (protein)
# chain: SSSSDEEYRREVEELLEEAEQIEDPHERAEVLARALRRAYEGRDPELFRLVDRVAIELYFSSSSS
# B6: il10ra_site1_sap_21_mot_HHH_b2_06979_000000158_0001_42_57_H_._HHH_b1_00540_af2_0001_0000100003_0000001_0_0001 (protein)
# chain: SSSTLTERIYKLSEKALELLKQGDTEEAEEVVEEAIELAEEAGSRVLAHVLEFLLEAIKRRSSSS
# B7: il10ra_site1_normal_mot_HHH_b2_06090_af2_000000001_0001_1_19_H_._HHH_b1_07022_0001_0000500035_0000001_0 (protein)
# chain: SSSSSQEVAELIIEAFRLLLRGDEEEVERLLEELKELAEELNDPALRRLVEILEEAIKAASSSSS
# B8: il10ra_site1_sap_19_mot_HHH_b2_07521_000000141_0001_20_37_H_._HHH_b1_07537_af2_0001_0000400008_0000001_0_0001 (protein)
# chain: SSSSSDEERLEELLEELKELLEEGDRERFLRVALEVLRLAFQSSDEEALQAVWRLVKKWGSSSSS
# B9: il10ra_site1_normal_mot_HHH_b1_03094_000000294_0001_1_20_H_._HHH_b1_05478_af2_0001_0000100005_0000001_0 (protein)
# chain: SSSSDEENQEALELSLEALRLALRGDPEKAREVLEEAFELAERANNERLLRIIEELLEALHSSSS
# B10: il10ra_site1_normal_mot_HHH_b1_06789_af2_000000041_0001_1_20_H_._HHH_b1_02788_0001_0000100006_0000001_0 (protein)
# chain: SSSSDLEEEIEEAIEEARENGDELIVQILEILLRQIRRDGSPNARWLVRQVIKALKNLLENSSSS
# B11: il10ra_site1_sap_24_mot_HHH_b2_06857_af2_000000179_0001_42_54_H_._HHH_b1_04179_af2_0001_0000200006_0000001_1_0001 (protein)
# chain: SSSSSDATRELYRLSKEAAELLAEGNPEEAQRVAEEAFELAEEAGNRVLLHAIEHLLRDISSSSS
# B12: il10ra_site1_normal_mot_HHH_b2_07521_000000141_0001_20_37_H_._HHH_b1_01332_0001_0000100002_0000001_0_af2pred_0001 (protein)
# chain: SSSSDEEEKRLRLALRLARFLIEQGDEEAARKLLEWIRELAKRANDEEALEEAQRLLEEVGSSSS
# B13: il10ra_site1_normal_mot_HHH_b1_01879_000000050_0001_1_18_H_._HHH_b1_04021_0001_0000200009_0000001_0_af2pred_dldesign_0_af2pred (protein)
# chain: SSSSSELDALLAALEAAVAAGDEAAVRELSVRVSRLALEANNKEVLKKVFDLMVDFYKKLSSSSS
# B14: il10ra_site1_sap_20_mot_HHH_b1_05126_000000053_0001_38_52_H_._HHH_b2_05116_af2_0001_0000900047_0000001_0_0001 (protein)
# chain: SSDEREELKEEVEEEVEKAVENKDPELVKEIIAKALMEAARLRDDQLSMAIIRIYARANQLLQSS
# B15: il10ra_site1_normal_mot_HHH_b2_08144_af2_000000046_0001_38_52_H_._HHH_b1_00696_0001_0000600035_0000001_0 (protein)
# chain: SSSSTEEIQRIMELLRRAAELLNEGNPEEAEKLIEEAEELVKEANDPLLEIQLRFLERDINSSSS
# B16: il10ra_site1_sap_23_mot_HHH_b1_01233_000000085_0001_1_18_H_._HHH_b1_01214_0001_0000100002_0000001_0_0001 (protein)
# chain: SSSSDEEHIEELARAVERQLEQLSKYDPRLLERLAEAARKALELWDEELAREIEELAKELLSSSS
# B17: il10ra_site1_normal_mot_HHH_b2_00984_000000042_0001_1_20_H_._HHH_b2_02613_af2_0001_0000700025_0000001_0 (protein)
# chain: SSSSSTEEEIEELIKKAEEAAENGDPRKAFELLAEASRYALELGDAELLQEIWELIKKLNSSSSS
# B18: il10ra_site1_sap_23_mot_HHH_b1_03574_000000194_0001_1_18_H_._HHH_b1_05868_0001_0000200012_0000002_0_0001 (protein)
# chain: SSSSSDRDELYELIEEALELLARGNPEEAERVLEEARELAEELGNRVFLVVIRFLLKDIKSSSSS
# B19: il10ra_site1_normal_mot_HHH_b1_05056_000000217_0001_1_20_H_._HHH_b2_04285_0001_0000100002_0000001_0 (protein)
# chain: SSSSDLEEEIERLEEELREARERGDKELALQLLLRLLRLAYETRDEELLRELWEIVRKLFSSSSS
# Biological target: il10ra, Q13651
# Sequence (Q13651 whole entry): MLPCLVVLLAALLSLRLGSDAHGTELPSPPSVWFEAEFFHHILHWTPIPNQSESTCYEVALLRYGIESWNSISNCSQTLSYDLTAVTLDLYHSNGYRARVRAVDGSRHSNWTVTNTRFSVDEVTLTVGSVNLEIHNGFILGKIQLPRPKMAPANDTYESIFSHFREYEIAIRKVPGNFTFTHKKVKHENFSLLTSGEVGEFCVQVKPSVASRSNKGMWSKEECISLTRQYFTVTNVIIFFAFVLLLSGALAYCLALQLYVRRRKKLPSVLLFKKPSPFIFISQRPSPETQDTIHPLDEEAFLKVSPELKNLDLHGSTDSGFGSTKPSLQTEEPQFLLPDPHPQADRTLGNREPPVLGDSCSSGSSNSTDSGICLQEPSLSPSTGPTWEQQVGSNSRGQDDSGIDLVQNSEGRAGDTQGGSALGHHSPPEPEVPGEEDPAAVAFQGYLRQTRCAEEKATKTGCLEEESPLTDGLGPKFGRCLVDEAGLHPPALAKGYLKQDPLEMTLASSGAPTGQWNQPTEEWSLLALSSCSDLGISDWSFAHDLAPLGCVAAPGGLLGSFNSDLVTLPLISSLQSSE
# Assay: yeast display titration
row,Binder,apparent Kd
1,B1,no binding seen
2,B2,no binding seen
3,B3,no binding seen
4,B4,no binding seen
5,B5,no binding seen
6,B6,no binding seen
7,B7,no binding seen
8,B8,no binding seen
9,B9,no binding seen
10,B10,no binding seen
11,B11,no binding seen
12,B12,no binding seen
13,B13,no binding seen
14,B14,no binding seen
15,B15,no binding seen
16,B16,no binding seen
17,B17,no binding seen
18,B18,no binding seen
19,B19,no binding seen
